# Source: the supplement of paper PMC8728848
# The entries come from a sample that favours the strongest signals as a whole.
# Assays:
# Assay in all cases: glycan array binding signal (z-score within array); higher = stronger binding
# Conditions in all cases: glycan notation: IUPAC condensed, linker removed
# [1] = tested on: GlcNAc(b1-2)[GlcNAc(b1-6)]Man(a1-6)[GlcNAc(b1-2)Man(a1-3)]Man(b1-4)GlcNAc(b1-4)GlcNAc
# Summary of the method: (§1)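 From the Consortium for Functional Glycomics database, 3228 arrays were curated, keeping only those whose protein sequence was available. Binding is given as a within-array Z-score averaged across arrays sharing a protein sequence and across linkers. Negative Z-scores can be read as non-binding.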
# [2] = tested on: GlcNAc(b1-3)[GlcNAc(b1-6)]Gal(b1-4)GlcNAc
# Summary of the method: as §1
# [3] = tested on: GlcNAc(b1-2)[GlcNAc(b1-6)]Man(a1-6)[GlcNAc(b1-2)Man(a1-3)]Man(b1-4)GlcNAc(b1-4)[Fuc(a1-6)]GlcNAc
# Summary of the method: as §1
# [4] = tested on: GlcNAc(b1-3)Gal(b1-4)GlcNAc(b1-2)[GlcNAc(b1-3)Gal(b1-4)GlcNAc(b1-6)]Man(a1-6)[GlcNAc(b1-3)Gal(b1-4)GlcNAc(b1-2)Man(a1-3)]Man(b1-4)GlcNAc(b1-4)GlcNAc
# Summary of the method: as §1
# [5] = tested on: GlcNAc(b1-3)Gal(b1-4)GlcNAc(b1-3)Gal(b1-4)GlcNAc(b1-2)[GlcNAc(b1-3)Gal(b1-4)GlcNAc(b1-3)Gal(b1-4)GlcNAc(b1-6)]Man(a1-6)[GlcNAc(b1-3)Gal(b1-4)GlcNAc(b1-3)Gal(b1-4)GlcNAc(b1-2)Man(a1-3)]Man(b1-4)GlcNAc(b1-4)[Fuc(a1-6)]GlcNAc
# Summary of the method: as §1
# [6] = tested on: GlcNAc(b1-3)Gal(b1-4)GlcNAc(b1-3)Gal(b1-4)GlcNAc(b1-3)Gal(b1-4)GlcNAc(b1-2)Man(a1-3)[GlcNAc(b1-3)Gal(b1-4)GlcNAc(b1-3)Gal(b1-4)GlcNAc(b1-3)Gal(b1-4)GlcNAc(b1-2)Man(a1-6)]Man(b1-4)GlcNAc(b1-4)GlcNAc
# Summary of the method: as §1
# [7] = tested on: GlcNAc(b1-3)Gal(b1-4)GlcNAc(b1-3)Gal(b1-4)GlcNAc(b1-3)Gal(b1-4)GlcNAc(b1-2)[GlcNAc(b1-3)Gal(b1-4)GlcNAc(b1-3)Gal(b1-4)GlcNAc(b1-3)Gal(b1-4)GlcNAc(b1-6)]Man(a1-6)[GlcNAc(b1-3)Gal(b1-4)GlcNAc(b1-3)Gal(b1-4)GlcNAc(b1-3)Gal(b1-4)GlcNAc(b1-2)Man(a1-3)]Man(b1-4)GlcNAc(b1-4)[Fuc(a1-6)]GlcNAc
# Summary of the method: as §1
# [8] = tested on: GlcNAc(b1-3)Gal(b1-4)GlcNAc(b1-3)Gal(b1-4)GlcNAc(b1-3)Gal(b1-4)GlcNAc(b1-3)Gal(b1-4)GlcNAc(b1-2)Man(a1-3)[GlcNAc(b1-3)Gal(b1-4)GlcNAc(b1-3)Gal(b1-4)GlcNAc(b1-3)Gal(b1-4)GlcNAc(b1-3)Gal(b1-4)GlcNAc(b1-2)Man(a1-6)]Man(b1-4)GlcNAc(b1-4)GlcNAc
# Summary of the method: as §1
# [9] = tested on: GlcNAc(b1-3)Gal(b1-4)GlcNAc(b1-3)Gal(b1-4)GlcNAc(b1-3)Gal(b1-4)GlcNAc(b1-3)Gal(b1-4)GlcNAc(b1-2)[GlcNAc(b1-3)Gal(b1-4)GlcNAc(b1-3)Gal(b1-4)GlcNAc(b1-3)Gal(b1-4)GlcNAc(b1-3)Gal(b1-4)GlcNAc(b1-6)]Man(a1-6)[GlcNAc(b1-3)Gal(b1-4)GlcNAc(b1-3)Gal(b1-4)GlcNAc(b1-3)Gal(b1-4)GlcNAc(b1-3)Gal(b1-4)GlcNAc(b1-2)Man(a1-3)]Man(b1-4)GlcNAc(b1-4)[Fuc(a1-6)]GlcNAc
# Summary of the method: as §1
# [10] = tested on: GlcNAc(b1-3)Gal(b1-4)GlcNAc
# Summary of the method: as §1
# [11] = tested on: Kdn(a2-3)Gal(b1-3)GlcNAc
# Summary of the method: as §1
# [12] = tested on: GlcNAc(b1-3)Gal(b1-4)GlcNAc(b1-3)Gal(b1-4)GlcNAc(b1-2)Man(a1-3)[GlcNAc(b1-3)Gal(b1-4)GlcNAc(b1-3)Gal(b1-4)GlcNAc(b1-2)Man(a1-6)]Man(b1-4)GlcNAc(b1-4)GlcNAc
# Summary of the method: as §1
# [13] = tested on: GlcNAc(b1-3)Gal(b1-4)GlcNAc(b1-6)[GlcNAc(b1-3)Gal(b1-3)]GalNAc
# Summary of the method: as §1
# [14] = tested on: GlcNAc(b1-4)Gal(b1-4)GlcNAc
# Summary of the method: as §1
# [15] = tested on: GlcNAc(b1-3)Gal(b1-4)Glc
# Summary of the method: as §1
# [16] = tested on: GlcNAc(b1-3)GalNAc
# Summary of the method: as §1
# [17] = tested on: GlcNAc(b1-6)GalNAc
# Summary of the method: as §1
# [18] = tested on: GlcNAc(b1-3)[GlcNAc(b1-6)]GalNAc
# Summary of the method: as §1
# [19] = tested on: GlcNAc(b1-4)GlcNAc(b1-4)GlcNAc(b1-4)GlcNAc(b1-4)GlcNAc
# Summary of the method: as §1
# [20] = tested on: GlcNAc(b1-4)GlcNAc
# Summary of the method: as §1
substance,measurement,setting,value
"Wza (Escherichia coli), P0A930",glycan array binding signal (z-score),[1],0.119
same,glycan array binding signal (z-score),[2],3.12
"SiiE (Salmonella typhimurium), A0A0H3NVH0",glycan array binding signal (z-score),[1],3.14
AgI/IIC123-GFP (Streptococcus mutans),glycan array binding signal (z-score),[3],-0.127
same,glycan array binding signal (z-score),[4],0.224
same,glycan array binding signal (z-score),[5],5.15
same,glycan array binding signal (z-score),[6],3.88
same,glycan array binding signal (z-score),[7],9
same,glycan array binding signal (z-score),[8],-0.201
same,glycan array binding signal (z-score),[9],7.4
same,glycan array binding signal (z-score),[10],-0.479
same,glycan array binding signal (z-score),[11],-0.106
LcI (Legionella pneumophila),glycan array binding signal (z-score),[12],3.83
same,glycan array binding signal (z-score),[13],-0.064
same,glycan array binding signal (z-score),[14],4
Actinohivin (Actinomycete K97),glycan array binding signal (z-score),[5],0.545
AgI/II Vhelical-GFP (Streptococcus mutans),glycan array binding signal (z-score),[6],0.722
Epa22,glycan array binding signal (z-score),[15],-0.695
same,glycan array binding signal (z-score),[16],-0.435
"GspB (Streptococcus gordonii), Q939N5",glycan array binding signal (z-score),[2],-0.418
same,glycan array binding signal (z-score),[17],-0.73
"BambL (Burhholderia ambifaria), Q0B4G1",glycan array binding signal (z-score),[18],-0.313
same,glycan array binding signal (z-score),[19],-0.314
"SpGH101 (Streptococcus pneumoniae), Q8DR60",glycan array binding signal (z-score),[20],-0.14
